Compound activity from PubChem BioAssay.
The sample as a whole holds a higher share of hits than the screen did.
ST2 IL33 inh – blocks human ST2 binding to IL-33; AlphaLISA ST2-Fc/biotin-IL-33 interaction, 1 h; inhibition, % for hits at 17 µM; hit rate 2.3% among 78,000; in the data active means inhibition above about 30%
Target sequence (Q01638 whole entry, looked up): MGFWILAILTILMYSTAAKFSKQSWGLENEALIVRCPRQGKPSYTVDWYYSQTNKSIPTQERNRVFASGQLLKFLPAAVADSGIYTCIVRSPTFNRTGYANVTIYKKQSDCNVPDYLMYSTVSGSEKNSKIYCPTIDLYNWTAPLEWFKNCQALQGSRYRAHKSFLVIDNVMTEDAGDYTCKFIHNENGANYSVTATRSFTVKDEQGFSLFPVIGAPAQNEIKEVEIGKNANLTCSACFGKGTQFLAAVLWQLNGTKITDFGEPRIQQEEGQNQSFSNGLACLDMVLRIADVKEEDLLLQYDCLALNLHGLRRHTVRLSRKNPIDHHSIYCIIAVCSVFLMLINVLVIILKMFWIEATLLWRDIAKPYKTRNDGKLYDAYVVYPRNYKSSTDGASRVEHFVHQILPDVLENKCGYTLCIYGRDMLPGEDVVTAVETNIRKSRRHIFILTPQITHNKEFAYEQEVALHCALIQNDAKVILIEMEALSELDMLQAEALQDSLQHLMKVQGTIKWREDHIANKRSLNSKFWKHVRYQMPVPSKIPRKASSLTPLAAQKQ
The depositor's hits bear a star; i = inactive; ! = a repeat was not active.

SMILES	ST2 IL33 inh
COc1ccccc1NCc1cccs1	32%*
CN1C(=O)C2(CCN(C(=O)[C@@H](N)Cc3cnc[nH]3)CC2)c2ccccc21	i
O=[N+]([O-])c1cc(CN2CCCCC2)ccc1O	i
Cc1cc(NC(=O)c2cc(-c3ccc4c(c3)OCO4)on2)no1	i
N#Cc1nc(COc2ccccc2Cl)oc1N1CCCC1	73%*
CC(=O)Nc1ccc(CN2C[C@H](O)C[C@H]2c2nc(CS(=O)(=O)c3ccc(F)cc3)no2)cc1	74%*
CCCCN(C)CCCNC(=O)c1cc(-c2ccncc2)nc2ccccc12	i
CCN(CC)C(=O)[C@@H](C)[C@@H]1CC[C@@]2(C)CC[C@H](NC(=O)c3ccccn3)[C@@H](C)[C@@H]2[C@H]1O	i
Cn1c(C(=O)Nc2cccc(Cl)c2)cc2c(=O)n3ccccc3nc21	i
O=S(=O)(c1cccc2nsnc12)N1CCC(n2c(Cc3ccccc3)nc3cccnc32)CC1	97%*
CCCCOc1ccc(CNC(=O)CN2C(=O)c3cccnc3Sc3ccccc32)cc1	i
C=CCc1ccccc1OCCN(C)C(=O)c1cnccc1C	i
Cc1ccc2nc(-c3ccc(C)o3)c(Nc3ccc4c(c3)OCCO4)n2c1	i
CCCOc1cc(C)c2c(c1C)C[C@H]([C@H](C)C(=O)N1CCOCC1)CC2	i
COC(=O)C1=C(C)N=C2SC(C)C(=O)N2C1c1ccc(Br)cc1 (configuration not stated)	i
O=C1Nc2ccccc2C(O)(C(=O)NC2CCCCC2)N1c1ccc(Cl)c(Cl)c1 (configuration not stated)	i
Cc1cc(C)c(S(=O)(=O)N2CCCCC2)cc1S(=O)(=O)N1CCCCC1	i
CCOC(=O)C1(CCOc2ccccc2)CCN(Cc2cccc(C)n2)CC1	83%*
Cc1c(Cl)cccc1NC(=O)CN1CCN(C(=O)c2ccco2)CC1	i
CC(C)(C)n1ccc(C(=O)N2CCOC(c3ccc(Cl)cc3)C2)c1 (configuration not stated)	i
CCOC(=O)CN(Cc1ccc(Cl)cc1)S(=O)(=O)c1ccc(Br)cc1	i
CCC(=O)N1N=C2c3cc(OC)ccc3CCC2C1c1cccc(F)c1 (configuration not stated)	i
Nc1[nH]nc2nc(N3CCCCC3)nc(-c3ccc4c(c3)OCO4)c12	i
Cc1cccc(CN(Cc2ccccc2)C(=O)c2cnc(N)nc2C)n1	i
Cc1csc2ncc(C(=O)Nc3ccc(F)cc3F)c(=O)n12	i
SMILES	ST2 IL33 inh
COc1cc(C=O)ccc1OCCCOc1ccc([N+](=O)[O-])cc1	i
CC(C)Oc1ccc(C(O)=C2C(=O)C(=O)N(c3ccccn3)C2c2cccs2)cc1 (configuration not stated)	i
Cn1c(=O)cc(SCC(=O)Nc2ccccn2)c2ccc(Cl)cc21	i
O=C(CN1CCN(Cc2ccc(Cl)cc2)S1(=O)=O)Nc1ccccc1	i
Cc1ccc(NCCCn2cnc(-c3ccccc3)c2-c2cnc[nH]2)nc1	i
CC(C)CN(CC(C)C)S(=O)(=O)c1cccs1	i
O=[N+]([O-])c1ccc(C2Nc3c(cccc3C(F)(F)F)C3C=CCC32)cc1 (configuration not stated)	i
Cn1c(=O)c2c(SCC(=O)N3CCCCC3)nc(-c3cccs3)nc2n(C)c1=O	i
CC(=O)N1CCC(C(=O)N[C@H]2CCN3C(=O)N(c4cccc(C(F)(F)F)c4)C(=O)[C@@H]3C2)CC1	i
COc1ccc(-n2cc(CNCCc3cnn(C)c3)c(-c3ccccc3Cl)n2)cc1	i
COc1ccc(N2CCN(Cc3ccc4nonc4c3)C(C)C2)cc1 (configuration not stated)	31%*
COc1ccc(CNC(=O)C2(O)c3ccccc3NC(=O)N2c2cccc(OC)c2)cc1 (configuration not stated)	i
COc1ccc(CNC(=O)c2cc(-c3ccc4c(c3)OCO4)on2)cc1	i
Cc1cccc(NC(=O)c2cc3c([nH]c4ccccc43)c(C)n2)c1C	i
O=C(Nc1cccc(C(F)(F)F)c1)c1coc(=O)c2ccccc12	i
COc1ccc(Cl)cc1/C=C1\C(=O)N(c2ccc(Cl)c(C(=O)O)c2)N=C1C	74%*
N#CC1=C(N)OC2=C(C(=O)CCC2)C1c1cccc([N+](=O)[O-])c1 (configuration not stated)	i
CC1CCCCN1CCNC(=O)c1ccc2c(c1)NC(=O)CS2 (configuration not stated)	i
COc1ccc(S(=O)(=O)N2CCSC2c2ccc3c4c(cccc24)CC3)cc1 (configuration not stated)	i
CCOc1ccc(/C=C2\N=C(c3cccc(C)c3)OC2=O)cc1	i
Cc1cccc(-n2nc3c(c2NC(=O)c2ccc(C)c(C)c2)CSC3)c1	i
COc1cc(Br)cc(/C=C/c2ccc3cccc(O)c3n2)c1O	38%*
CC(C)OCCCNC(=O)c1ccc2c(c1)NC(=O)C(N1CCCC1)S2 (configuration not stated)	i
CC1(C)C(c2ccccc2)=[N+]([O-])C(c2ccc([N+](=O)[O-])cc2)N1O (configuration not stated)	i
CC(=O)c1ccc(NC2=C(N3CCCCC3)C(=O)c3ccccc3C2=O)cc1	59%*
SMILES	ST2 IL33 inh
CCc1nnc(NC(=O)c2sc3nc4c(cc3c2N)CCCCC4)s1	i
COC1=C(OC)C(=O)c2ccccc2C1=O	i
CCCOc1ccc(C(=O)Nc2ccc(N3CCCC3)cc2)cc1	i
Cc1ccc(C(=O)/C=C/C=C/C=C/N(C)C)o1	39%*
O=C1/C(=C/c2ccccc2O)N=C2CCCCCN12	39%*
CCNC(=O)c1ccccc1-c1ccc(F)c(CO)c1	i
CC1(C)OC(=O)C(=Cc2ccc(I)o2)C(=O)O1	93%*
Cc1cccc(-c2noc([C@@H]3C[C@@H](O)CN3Cc3cccs3)n2)c1	i
COc1ccc(C(=O)N2C[C@H](O)[C@@H](N3CCC4(CC3)OCCO4)C2)cc1	i
O=C(Nc1ccc(F)cc1)c1cc2cc3ccc(Cl)cc3nc2o1	37%*!
O=C(NC1CCCCCCC1)c1ccccc1	i
CN(c1ncccc1CNC(=O)c1ccc(=O)[nH]n1)C1CCCCC1	i
O=C(O)c1cccnc1CN(Cc1ccccc1)[C@@H]1CCCC[C@H]1O	i
O=C(Cn1cncn1)N(CC1CCN(C2Cc3ccccc3C2)CC1)CC1CCCO1 (configuration not stated)	i
CCOC(=O)c1c(C)oc2ccc(OCc3ccccc3Br)cc12	i
O=C(NCCC(c1ccccc1)c1ccccc1)C1CC12CCN(C(=O)c1ccc[n+]([O-])c1)CC2 (configuration not stated)	34%*
Cc1nc2c(sc3nc4c(cc32)COC(C)(C)C4)c(=O)n1CCc1ccccc1	i
O=[N+]([O-])c1ccc(CN2CCN(Cc3ccccc3)CC2)o1	i
Cc1ccc(-n2nc3ccc(NC(=O)c4ccccc4F)cc3n2)cc1	i
O=C(CS(=O)(=O)c1cccc2nsnc12)Nc1ccccc1Br	i
CCOC(=O)c1c[nH]c2ccc(OCC)cc2c1=O	i
